Sampled rows, rich in hits. Any-hit rate of the full collection: about 19%.
DT40 TDP1 no CPT: qHTS for Inhibitors of human tyrosyl-DNA phosphodiesterase 1 (TDP1): qHTS in cells in absence of CPT. DT40 Tdp1-/- hTDP1 cells, no CPT, ATP luminescence, 48 h. Potency, µM (doses to about 46.2 µM), inactives show at the highest dose activity change, negative = growth inhibition, actives largely listed as inhibitors. hit rate 15% among 420,000; note: potency is the fitted concentration of half-maximal effect; nearly all actives have a fitted effect of over 55% in size
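Readout: luminescence from CellTiter-Glo after 30 min in the dark at RT. Cells: DT40 Tdp1-/- with stable hTDP1, 400/well. Exposure: compounds alone, ≥48 hr, 37 °C.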
TDP1 cell CPT: DT40-hTDP1 cell growth loss with CPT; Potency, µM (titrated, usually from 46.2 µM), for inactives: at the highest dose activity change, negative = growth inhibition, usual class: inhibitors; AID 686979; hit rate 12% among 420,000; chicken DT40 Tdp1-/-;hTDP1 cells + 20 nM CPT, ATP luminescence, 48 h; note: potency is the fitted concentration of half-maximal effect; nearly all actives have a fitted effect of over 55% in size
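Cell growth measured by CellTiter-Glo luminescence after a minimum 48 h, 37 C compound exposure with 20 nM CPT in Tdp1-knockout DT40 cells stably expressing hTDP1, seeded 400/well; qHTS titration format.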
HT1080-NT tox: kills 2HG-producing HT-1080-NT fibrosarcoma cells. AID 686970. Potency, µM (highest dose often 46.1 µM), without a hit: top-dose activity, negative = less viability, usual class: cytotoxic. HT-1080-NT fibrosarcoma viability, CellTiter-Glo ATP luminescence, 48 h. hit rate 1.6% among 360,000;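 note: NT is the 2HG producing partner of a matched IDH1 knockdown line; potency is the fitted concentration of half-maximal effect; 0% = DMSO-treated cells and -100% = media-only wells without cells; nearly all actives have a fitted effect of over 55% in size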
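Fibrosarcoma NT cells, 750 per well in 5% FBS RPMI, were exposed to compound for 48 hours. Viability: CellTiter-Glo luminescence.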
HT1080 IDH1KD tx: toxicity to HT-1080 IDH1 knockdown cells (counter line) | AID 686971 | hit rate 2% among 360,000 | Potency, µM (doses to about 46.1 µM), without a hit: at the highest dose activity, negative = toxicity, hits mostly cytotoxic | HT-1080 IDH1 knockdown viability, ATP luminescence, 48 h;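 note: potency is the fitted concentration of half-maximal effect; 0% = DMSO wells and -100% = cell-free medium wells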
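After a 2 h attachment period, IDH1KD HT-1080 cells took pin-transferred compound for 48 h at 37 °C; ATP-based luminescence after 10 min room-temperature reagent incubation reported viability.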
IL-1B inflam inh: inhibitors of inflammasome signaling (IL-1 beta secretion); hit rate 4.7% among 360,000; activity change, % at 57.5 µM; THP-1 LPS/ATP IL-1B secretion, AlphaLISA, 16 h; stronger effect = lower value; in the data active = activity change below about -50%; inconclusive = mostly about -30% to -49%
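THP-1 cells pretreated 1 hr with compounds (up to 57.5 uM final), then stimulated with LPS (250 ng/mL final) plus ATP (1.25 mM final); secreted IL-1B measured by AlphaLISA after 16 hr, decreased signal indicating inhibition.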
Numbers without * were called inactive; [ ] = dose if it differs, or a comment. Unless noted, calls come from the whole dose curve; as a rule, active = well fitted curve in the direction sought with a large enough effect; inconclusive = small, poorly fitted or top-dose-only effect, or another doubt; inactive = no such curve, though single readings can be large; an effect the other way counts as inactive or inconclusive. Unless noted, % is set by controls: 0 for no effect and ±100 for the full control effect.

How did Cc1cccc(NC(=O)N2CCCC2)c1 do in these assays?
DT40 TDP1 no CPT: 8.2%; TDP1 cell CPT: -9.7%; HT1080-NT tox: 4.3%; HT1080 IDH1KD tx: -2.7%; IL-1B inflam inh: 0.8

Results for N#Cc1cccc(NC(=O)N2CC3(CCN(C(=O)Oc4ccccc4)CC3)C2)c1 ?
DT40 TDP1 no CPT: inconclusive; TDP1 cell CPT: -3.6%

What do the screens show for `Fc1ccc(CCNCc2ccccc2Cl)cc1`?
DT40 TDP1 no CPT: -24.5%; TDP1 cell CPT: -27.5%; HT1080-NT tox: -2.0%; HT1080 IDH1KD tx: -5.7%; IL-1B inflam inh: -5.7

What do the screens show for `O=C1NC(=O)N(Cc2ccccc2Cl)C(=O)/C1=C/c1cccs1`?
DT40 TDP1 no CPT: 4.61µM*; TDP1 cell CPT: 6.51µM*; HT1080-NT tox: -4.8%; HT1080 IDH1KD tx: -12.1%; IL-1B inflam inh: inconclusive

What do the screens show for `CC(OC(=O)COc1ccc(Nc2ccccc2)cc1)C(=O)N(C)c1ccccc1` (stereo not drawn)?
DT40 TDP1 no CPT: inconclusive; TDP1 cell CPT: inconclusive; HT1080-NT tox: -1.0%; HT1080 IDH1KD tx: -0.1%; IL-1B inflam inh: 2.4

Results for CNC(=O)Oc1ccc2c(c1)[C@@]1(C)CCN(C)[C@@H]1N2C ?
DT40 TDP1 no CPT: -19.8%; TDP1 cell CPT: -9.4%

What do the screens show for `COC(=O)C1=C(c2cc3ccccc3s2)C[C@@H]2CC[C@H]1N2C(=O)NCCCOC(C)C`?
DT40 TDP1 no CPT: 18.4µM*; TDP1 cell CPT: 18.4µM*; HT1080-NT tox: 4.7%; HT1080 IDH1KD tx: 12.1%; IL-1B inflam inh: 4.4

How did Cc1cc(OCC(=O)O)c2c3c(c(=O)oc2c1)CCCC3 do in these assays?
DT40 TDP1 no CPT: -6.6%; TDP1 cell CPT: 5.0%; HT1080-NT tox: -1.1%; HT1080 IDH1KD tx: -7.2%; IL-1B inflam inh: 17.8

Results for COc1ccc(OC(=O)N2C/C(=C/c3ccccc3)C(=O)/C(=C\c3ccccc3)C2)cc1 ?
DT40 TDP1 no CPT: 1.46µM*; TDP1 cell CPT: 1.16µM*; HT1080-NT tox: 10.3µM*; HT1080 IDH1KD tx: 8.2µM*; IL-1B inflam inh: -86.7*

How did CCCSP(=O)(OCC)SCCC do in these assays?
DT40 TDP1 no CPT: -13.3%[92.5 µM]; TDP1 cell CPT: 6.0%[92.5 µM]

Results for Cc1ccccc1-n1c(/C=C/c2c(C)[nH]c3ccccc23)nc2ccccc2c1=O ?
DT40 TDP1 no CPT: 1.84µM*; TDP1 cell CPT: 2.06µM*

What do the screens show for `CCOc1ccc(Cl)cc1CNCCc1ccc(F)cc1`?
DT40 TDP1 no CPT: 16.4µM*; TDP1 cell CPT: 20.6µM*; HT1080-NT tox: inconclusive; HT1080 IDH1KD tx: -24.7%; IL-1B inflam inh: -57.3*

Results for CCCCOP(=O)(OCCCC)C(Nc1ccc(C(=O)OCC)cc1)c1ccncc1 (stereo not drawn) ?
DT40 TDP1 no CPT: 11.6µM*; TDP1 cell CPT: inconclusive; HT1080-NT tox: inconclusive; HT1080 IDH1KD tx: -10.1%; IL-1B inflam inh: -65.3*

Results for Cc1cc(C=C2C(=O)N(C)C(=O)N(C)C2=O)c(C)n1-c1ccccc1 ?
DT40 TDP1 no CPT: 3.1%; TDP1 cell CPT: -2.0%; HT1080-NT tox: 7.5%; HT1080 IDH1KD tx: 10.0%; IL-1B inflam inh: 1.9

What do the screens show for `Cc1cccc(N2CCN(C(=O)C34CC5CC(CC(C5)C3)C4)CC2)c1C`?
DT40 TDP1 no CPT: inconclusive; TDP1 cell CPT: inconclusive; HT1080-NT tox: 9.5%; HT1080 IDH1KD tx: 8.1%; IL-1B inflam inh: 16.0

How did CC1CC(C)(O)CC(C(O)CC2CC(=O)NC(=O)C2)C1=O (stereo not drawn) do in these assays?
DT40 TDP1 no CPT: 0.184µM*; TDP1 cell CPT: 0.184µM*; HT1080-NT tox: inconclusive; HT1080 IDH1KD tx: 0.164µM*; IL-1B inflam inh: -101.0*
